What all share (design): scale not given: direction of the effect not stated beside the values
In assay [1] the target is Protein translocase subunit SecA (Escherichia coli (strain K12)) (UniProt P10408). As to the kind of experiment: Assay to Identify E. coli SecA ATPase Inhibitors. It counts as functional. To be noted: 30 µM.
Assay [2] deals with T1, Ubiquitin-activating enzyme e1, putative (Leishmania donovani (strain BPK282A1)) (UniProt E9BSI1).
T1 sequence (whole entry): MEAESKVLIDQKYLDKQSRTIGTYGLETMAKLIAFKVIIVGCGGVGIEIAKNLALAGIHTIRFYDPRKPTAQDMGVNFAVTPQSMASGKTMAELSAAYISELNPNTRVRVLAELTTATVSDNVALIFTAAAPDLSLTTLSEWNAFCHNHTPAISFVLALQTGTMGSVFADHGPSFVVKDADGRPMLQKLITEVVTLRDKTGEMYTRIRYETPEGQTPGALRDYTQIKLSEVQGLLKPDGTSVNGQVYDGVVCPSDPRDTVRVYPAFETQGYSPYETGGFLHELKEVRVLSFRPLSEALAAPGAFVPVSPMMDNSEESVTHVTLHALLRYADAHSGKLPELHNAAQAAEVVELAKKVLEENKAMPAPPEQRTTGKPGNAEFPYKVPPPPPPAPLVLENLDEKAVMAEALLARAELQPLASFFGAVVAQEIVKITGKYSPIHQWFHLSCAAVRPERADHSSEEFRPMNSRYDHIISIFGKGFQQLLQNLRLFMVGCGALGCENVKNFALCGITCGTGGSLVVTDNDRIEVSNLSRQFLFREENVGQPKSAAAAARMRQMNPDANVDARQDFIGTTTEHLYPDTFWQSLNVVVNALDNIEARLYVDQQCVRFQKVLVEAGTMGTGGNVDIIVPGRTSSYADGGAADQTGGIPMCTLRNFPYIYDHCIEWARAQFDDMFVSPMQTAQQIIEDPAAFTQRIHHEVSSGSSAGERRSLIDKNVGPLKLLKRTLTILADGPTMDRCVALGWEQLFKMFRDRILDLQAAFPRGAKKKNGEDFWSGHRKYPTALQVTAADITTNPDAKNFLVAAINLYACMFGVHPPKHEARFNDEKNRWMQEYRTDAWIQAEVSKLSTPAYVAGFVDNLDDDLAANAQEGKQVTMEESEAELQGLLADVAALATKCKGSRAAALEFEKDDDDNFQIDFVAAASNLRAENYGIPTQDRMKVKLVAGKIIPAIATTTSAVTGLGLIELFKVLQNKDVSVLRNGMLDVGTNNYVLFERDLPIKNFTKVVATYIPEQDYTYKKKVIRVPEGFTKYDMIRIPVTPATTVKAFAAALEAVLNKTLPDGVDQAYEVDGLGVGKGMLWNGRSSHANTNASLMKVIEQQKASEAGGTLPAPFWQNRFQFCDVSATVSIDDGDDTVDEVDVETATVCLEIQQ
Put plainly: Leishmania donovani Ubiquitin Activating Enzyme (LdE1). It is filed as functional. To be noted: 30 µM.

Assay [3] addresses AMP-activated protein kinase, AMPK (Homo sapiens) (UniProt P54646+O43741+P54619+Q9UGJ0+Q9Y478+Q13131+Q9UGI9). As to the kind of experiment: AMP-dependent Kinase enzyme assay. An in vitro enzyme assay that detects ADP turnover that is directly proportional to AMPK activity. This uses naive AMPK that is activated during the assay with MK-8722. It is filed as functional. As to conditions: 30 µM.

The target of assay [4] is Sialic acid-binding Ig-like lectin 9 (Homo sapiens) (UniProt Q9Y336). Put plainly: Hs-Siglec9 ALPHAscreen SOP 20170721. As to conditions: 10 µM.
Sequence of Sialic acid-binding Ig-like lectin 9 (Homo sapiens) (Q9Y336 whole entry): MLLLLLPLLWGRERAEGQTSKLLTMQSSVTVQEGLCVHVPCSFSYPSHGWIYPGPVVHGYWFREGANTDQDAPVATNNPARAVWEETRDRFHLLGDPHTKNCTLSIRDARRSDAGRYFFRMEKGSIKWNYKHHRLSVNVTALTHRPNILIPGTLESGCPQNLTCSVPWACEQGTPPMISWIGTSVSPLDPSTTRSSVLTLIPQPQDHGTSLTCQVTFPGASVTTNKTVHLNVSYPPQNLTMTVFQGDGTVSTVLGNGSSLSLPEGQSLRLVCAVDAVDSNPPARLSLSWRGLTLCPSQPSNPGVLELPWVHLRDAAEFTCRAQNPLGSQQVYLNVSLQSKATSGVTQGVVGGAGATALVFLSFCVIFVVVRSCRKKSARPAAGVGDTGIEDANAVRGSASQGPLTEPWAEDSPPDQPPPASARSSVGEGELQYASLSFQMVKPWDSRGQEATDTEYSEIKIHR
The test system of the next assay is Trypanosoma cruzi. As to the kind of experiment: Trypanosoma cruzi phosphomannomutase and mannose-1-phosphate guanylyltransferase assay. It counts as functional. To be noted: 10 µM.
In assay [5] the target is T2, Arginase-2, mitochondrial (Homo sapiens) (UniProt P78540).
T2 sequence (whole entry): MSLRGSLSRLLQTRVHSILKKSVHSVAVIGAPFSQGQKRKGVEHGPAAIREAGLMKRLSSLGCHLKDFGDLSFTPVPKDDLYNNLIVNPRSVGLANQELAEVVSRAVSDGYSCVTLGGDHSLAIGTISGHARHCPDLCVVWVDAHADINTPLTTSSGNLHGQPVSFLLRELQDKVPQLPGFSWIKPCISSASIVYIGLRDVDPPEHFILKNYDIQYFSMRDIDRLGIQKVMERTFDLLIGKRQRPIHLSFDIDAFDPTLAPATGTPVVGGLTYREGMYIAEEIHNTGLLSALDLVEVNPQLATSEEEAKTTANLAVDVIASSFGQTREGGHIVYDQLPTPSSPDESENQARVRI
As to the kind of experiment: in vitro enzyme assay to detect the production of urea directly proportional to the activity of Arginase II. Further: in the data most compounds retested in dose-response had high values. It is filed as functional. As to conditions: 33.3 µM.

Assay [6] concerns the target T3, Proteasome subunit beta (Trypanosoma cruzi) (UniProt O96673).
T3 sequence (whole entry): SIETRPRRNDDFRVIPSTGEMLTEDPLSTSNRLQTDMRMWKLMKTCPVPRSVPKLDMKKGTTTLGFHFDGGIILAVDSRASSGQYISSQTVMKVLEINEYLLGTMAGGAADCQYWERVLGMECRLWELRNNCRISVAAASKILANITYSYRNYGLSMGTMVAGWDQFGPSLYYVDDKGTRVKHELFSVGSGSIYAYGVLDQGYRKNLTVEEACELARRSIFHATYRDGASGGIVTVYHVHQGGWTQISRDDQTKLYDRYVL
As to the kind of experiment: Trypanosoma cruzi proteasome chymotrypsin-like activity (TcProtChymo) assay. Further: in the data most compounds retested in dose-response had high values. It counts as functional. As to conditions: 9.37 µM.

The species entered for the next assay is Homo sapiens. As to the kind of experiment: To identify inhibition of the IFN signalling (Jak-Stat) pathway via expression of an eGFP reporter gene under the control of an IFN-stimulated response element (ISRE) containing MxA promoter. It counts as functional. To be noted: 30 µM. (In a reporter assay the amount or activity of a reporter protein is the signal.)

The target in assay [7] is T4, Tyrosyl-tRNA synthetase, putative (Trypanosoma cruzi (strain CL Brener)) (UniProt Q4DSP6).
T4 sequence (whole entry): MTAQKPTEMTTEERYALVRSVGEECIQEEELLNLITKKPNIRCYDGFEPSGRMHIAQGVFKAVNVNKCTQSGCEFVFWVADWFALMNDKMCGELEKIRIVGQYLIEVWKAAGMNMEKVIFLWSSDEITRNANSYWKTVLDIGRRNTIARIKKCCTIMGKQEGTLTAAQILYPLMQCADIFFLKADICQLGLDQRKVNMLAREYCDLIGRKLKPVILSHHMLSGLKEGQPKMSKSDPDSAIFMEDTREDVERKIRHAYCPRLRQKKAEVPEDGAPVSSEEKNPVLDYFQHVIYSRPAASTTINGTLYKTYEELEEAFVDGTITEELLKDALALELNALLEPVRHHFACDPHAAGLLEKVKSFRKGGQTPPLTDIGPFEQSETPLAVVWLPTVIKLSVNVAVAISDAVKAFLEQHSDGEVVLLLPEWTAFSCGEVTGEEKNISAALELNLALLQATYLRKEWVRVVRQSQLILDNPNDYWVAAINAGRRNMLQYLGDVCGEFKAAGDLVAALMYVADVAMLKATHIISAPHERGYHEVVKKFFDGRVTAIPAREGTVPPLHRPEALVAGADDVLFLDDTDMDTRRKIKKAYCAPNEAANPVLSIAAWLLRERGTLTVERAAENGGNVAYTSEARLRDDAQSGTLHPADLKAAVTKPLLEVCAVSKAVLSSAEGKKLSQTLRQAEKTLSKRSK
As to the kind of experiment: Trypanosoma cruzi tyrosyl tRNA synthetase (TcYRS) _High Tyrosine SOP. Further: in the data most compounds retested in dose-response had high values. As to conditions: 30 µM. It counts as functional.

In assay [8] the target is T4, Tyrosyl-tRNA synthetase, putative (Trypanosoma cruzi (strain CL Brener)). Put plainly: Trypanosoma cruzi tyrosyl tRNA synthetase (TcYRS) SOP. To be noted: 30 µM. It counts as functional.
Assay [9] has as its target Chromo domain-containing protein 1 (Saccharomyces cerevisiae (strain ATCC 204508 / S288c) (Baker's yeast)) (UniProt P32657). Put plainly: ScCHD-1 Enzyme Inhibition Assay. Further: in the data most compounds retested in dose-response had high values. It counts as functional. To be noted: 30 µM.

For some of these results: Results with a measured potency or affinity are listed apart.

Sequence of Chromo domain-containing protein 1 (Saccharomyces cerevisiae (strain ATCC 204508 / S288c) (Baker's yeast)) (P32657 whole entry, the tested form may be a part): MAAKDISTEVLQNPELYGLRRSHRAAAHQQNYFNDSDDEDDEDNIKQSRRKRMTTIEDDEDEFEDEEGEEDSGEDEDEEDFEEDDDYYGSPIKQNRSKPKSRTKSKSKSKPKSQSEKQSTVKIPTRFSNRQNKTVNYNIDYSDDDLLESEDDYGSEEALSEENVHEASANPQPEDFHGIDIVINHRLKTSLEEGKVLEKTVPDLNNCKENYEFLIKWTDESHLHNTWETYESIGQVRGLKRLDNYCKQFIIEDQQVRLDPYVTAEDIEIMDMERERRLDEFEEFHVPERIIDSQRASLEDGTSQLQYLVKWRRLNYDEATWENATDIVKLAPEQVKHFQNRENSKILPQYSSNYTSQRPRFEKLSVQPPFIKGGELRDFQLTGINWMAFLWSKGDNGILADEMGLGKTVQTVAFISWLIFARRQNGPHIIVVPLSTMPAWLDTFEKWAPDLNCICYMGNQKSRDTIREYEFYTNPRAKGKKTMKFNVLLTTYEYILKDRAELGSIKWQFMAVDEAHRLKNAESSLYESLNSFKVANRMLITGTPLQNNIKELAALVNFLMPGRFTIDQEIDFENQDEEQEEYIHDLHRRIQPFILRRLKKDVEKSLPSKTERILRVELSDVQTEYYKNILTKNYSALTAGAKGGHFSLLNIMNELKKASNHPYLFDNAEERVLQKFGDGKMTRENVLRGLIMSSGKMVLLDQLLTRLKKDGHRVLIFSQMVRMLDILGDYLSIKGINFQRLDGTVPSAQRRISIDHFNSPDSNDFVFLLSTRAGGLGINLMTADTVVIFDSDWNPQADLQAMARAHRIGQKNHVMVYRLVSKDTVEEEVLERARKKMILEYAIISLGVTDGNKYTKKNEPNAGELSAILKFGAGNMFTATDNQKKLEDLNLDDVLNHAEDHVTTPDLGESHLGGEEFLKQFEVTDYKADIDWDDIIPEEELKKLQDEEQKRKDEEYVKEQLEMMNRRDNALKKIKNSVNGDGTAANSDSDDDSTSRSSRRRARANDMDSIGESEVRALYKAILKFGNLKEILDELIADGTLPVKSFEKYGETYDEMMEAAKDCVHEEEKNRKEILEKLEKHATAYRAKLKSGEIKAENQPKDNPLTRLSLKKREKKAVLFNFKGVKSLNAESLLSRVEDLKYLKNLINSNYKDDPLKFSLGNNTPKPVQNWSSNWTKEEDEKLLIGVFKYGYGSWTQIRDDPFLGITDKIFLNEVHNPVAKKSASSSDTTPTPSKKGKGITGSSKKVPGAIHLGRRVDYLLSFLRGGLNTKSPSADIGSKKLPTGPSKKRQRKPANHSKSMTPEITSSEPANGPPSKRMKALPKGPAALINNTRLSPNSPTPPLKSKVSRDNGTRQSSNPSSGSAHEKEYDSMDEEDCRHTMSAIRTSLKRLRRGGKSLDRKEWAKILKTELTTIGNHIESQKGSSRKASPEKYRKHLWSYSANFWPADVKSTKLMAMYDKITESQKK
Sequence of Protein translocase subunit SecA (Escherichia coli (strain K12)) (P10408 whole entry): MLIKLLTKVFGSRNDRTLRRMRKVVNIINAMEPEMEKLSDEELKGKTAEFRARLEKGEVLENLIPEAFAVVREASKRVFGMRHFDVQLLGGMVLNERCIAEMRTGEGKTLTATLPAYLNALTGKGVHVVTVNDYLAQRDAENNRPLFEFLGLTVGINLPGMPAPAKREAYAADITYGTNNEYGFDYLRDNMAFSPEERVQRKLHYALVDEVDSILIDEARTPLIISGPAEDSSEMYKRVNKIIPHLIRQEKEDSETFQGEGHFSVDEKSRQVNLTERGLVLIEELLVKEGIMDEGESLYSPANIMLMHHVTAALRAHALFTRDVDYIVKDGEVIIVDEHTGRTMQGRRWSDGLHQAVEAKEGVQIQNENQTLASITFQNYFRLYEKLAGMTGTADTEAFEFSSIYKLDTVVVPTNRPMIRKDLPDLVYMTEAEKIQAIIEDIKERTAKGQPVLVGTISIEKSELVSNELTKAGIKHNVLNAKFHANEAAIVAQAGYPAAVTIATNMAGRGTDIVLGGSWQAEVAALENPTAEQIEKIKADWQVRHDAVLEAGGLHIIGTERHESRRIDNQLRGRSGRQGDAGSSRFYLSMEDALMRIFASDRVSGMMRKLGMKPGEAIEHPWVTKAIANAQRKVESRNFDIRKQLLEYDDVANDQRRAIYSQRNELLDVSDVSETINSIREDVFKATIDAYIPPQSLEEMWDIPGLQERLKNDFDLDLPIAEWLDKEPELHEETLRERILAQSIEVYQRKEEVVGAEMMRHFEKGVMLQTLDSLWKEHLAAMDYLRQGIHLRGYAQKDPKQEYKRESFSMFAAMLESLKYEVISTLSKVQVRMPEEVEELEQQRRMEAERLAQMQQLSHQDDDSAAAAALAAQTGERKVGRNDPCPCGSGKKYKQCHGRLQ

Take `CNS(=O)(=O)c1ccc(C(=O)NCCc2ccccn2)cc1`: the Percent Effect is -1.2% in assay [1]; 13.2% in assay [2]; -0.141% in assay [3]; 1.24% in [4]; -0.28% in the assay with Trypanosoma cruzi; -5.4% in [5]. Further, the Percent Effect in [6] is 10.2%; in the assay listed under Homo sapiens it was -22.9%; in assay [7], 7.39%; in [8] it was 16.1%; in assay [9], -7.59%.
For `CCOc1ccccc1-c1noc(CN(C)Cc2cnn(C)c2)n1`, the Percent Effect is 1.46% in [1]; 8.11% in [2]; -5.04% in assay [3]; 7.46% in [4]; -2.12% with Trypanosoma cruzi; -4.76% in assay [5]. Also, the Percent Effect is 11.9% in assay [6]; 4.5% in the assay listed under Homo sapiens; 4.76% in assay [7]; 9.76% in [8]; -1.75% in [9].
`Cc1ccc(N(CC(=O)c2ccc(Br)cc2)C2=NCCCCC2)cc1`: the Percent Effect in assay [1] is -1.45%; in [2] it was -55.3%; in assay [3], 5.34%; in assay [4], 3.76%; with Trypanosoma cruzi, 5.55%; in [5], -11.8%. Further, the Percent Effect is 11% in assay [6]; 17.9% in the assay listed under Homo sapiens; 4.25% in assay [7]; -2.6% in [8]; -1.8% in assay [9].
As to `Cc1[nH]c(=O)[nH]c(=O)c1CN1CCCC(CCc2ccccc2)C1` (stereo not drawn), the Percent Effect in [1] is -1.15%; in [2], 2.7%; in assay [3], -3.11%; in assay [4] it was 8.59%; in the assay on Trypanosoma cruzi it was -5.02%; in assay [5], 0.952%. For the same compound, the Percent Effect in assay [6] is 18.1%; in the assay listed under Homo sapiens, -0.602%; in assay [7] it was 4.76%; in assay [8], 17.1%; in [9], -3.68%.
With `NCC1Cn2nnc(-c3cccc(F)c3)c2CO1` (stereo not drawn), the Percent Effect in [1] was -1.49%; in [2], -20.8%; in assay [3], 2.11%; in [4] it was 0.572%; with Trypanosoma cruzi, 8.75%; in assay [5], -1.38%. Further, the Percent Effect in [6] is 7.99%; in the assay filed under Homo sapiens, -8.6%; in assay [7], 3.23%; in assay [8], 3.7%; in [9] it was -4.31%.
Regarding `Cc1cc(C)n(Cc2cccc(C(=O)NCCN3CCOCC3)c2)n1`, the Percent Effect in assay [1] was 6.23%; in assay [2], 5.2%; in [3], -1.94%; in assay [4], 1.34%; in the assay on Trypanosoma cruzi it was -6.59%; in assay [5], -6.9%. Also, the Percent Effect is 24.3% in [6]; 9.8% in the assay filed under Homo sapiens; 5.38% in assay [7]; 16.1% in assay [8]; -2.63% in [9].
For `Cc1nc(C)n(CC2CCCN(CCOc3cccc(C#N)c3)C2)n1` (stereo not drawn), the Percent Effect was 1.74% in assay [1]; 21.6% in [2]; 7.7% in assay [3]; 4.91% in assay [4]; -8.4% in the assay with Trypanosoma cruzi; 24.9% in [5]. Moreover, the Percent Effect in [6] was 11.2%; in the assay listed under Homo sapiens it was 17.4%; in assay [7], 0.493%; in assay [8] it was -1.24%; in assay [9], -4.16%.
For the compound `COc1ccc(CN2C[C@H](OCC3CCOCC3)[C@H]3COC[C@H]32)cc1`, the Percent Effect was -0.325% in [1]; 0% in assay [2]; -1.04% in assay [3]; 9.22% in [4]; -0.992% with Trypanosoma cruzi; -3.99% in assay [5]. The Percent Effect was 15.3% in assay [6]; 3.85% in the assay listed under Homo sapiens; 11.5% in [7]; 11.1% in [8]; -1.49% in assay [9].

The values are drawn from ChEMBL document CHEMBL3988442, “University of Dundee, Small-Polar-MMV Screening Library” (2021).
